From PubChem BioAssay AID518 (Sanford-Burnham Center for Chemical Genomics, 2006)
The whole screen tested about 64,000 compounds, of which about 55 (0.09%) were called active. No rule for the calls is given here. Not all results are given here.

These compounds were tested against Alkaline phosphatase, tissue-nonspecific isozyme (Homo sapiens) (UniProt P05186) (assay: inhibition of tissue-nonspecific alkaline phosphatase – biochemical, luminescent (AID 518;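 also: plate controls were vehicle for no effect and reference inhibitor for full effect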)). Conditions: purified TNAP enzyme, luminescent substrate readout; at 20 µM; stronger effect = higher value.
Alkaline phosphatase, tissue-nonspecific isozyme (Homo sapiens), sequence (P05186 whole entry, looked up): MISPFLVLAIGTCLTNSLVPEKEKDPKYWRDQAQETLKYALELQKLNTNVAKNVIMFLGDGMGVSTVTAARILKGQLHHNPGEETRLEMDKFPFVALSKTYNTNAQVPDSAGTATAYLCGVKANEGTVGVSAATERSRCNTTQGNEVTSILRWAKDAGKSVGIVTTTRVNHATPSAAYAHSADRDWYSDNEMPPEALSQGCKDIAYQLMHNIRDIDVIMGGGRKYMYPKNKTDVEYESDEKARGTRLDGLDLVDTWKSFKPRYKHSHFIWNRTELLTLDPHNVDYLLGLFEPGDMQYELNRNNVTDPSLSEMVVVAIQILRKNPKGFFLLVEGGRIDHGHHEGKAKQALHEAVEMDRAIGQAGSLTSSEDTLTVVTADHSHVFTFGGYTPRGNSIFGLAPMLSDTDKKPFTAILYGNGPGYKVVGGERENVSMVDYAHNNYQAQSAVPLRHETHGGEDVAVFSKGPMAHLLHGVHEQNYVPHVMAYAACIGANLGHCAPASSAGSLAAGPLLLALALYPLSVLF

inhibition, inactive:
O=C(O)c1ccc(S(=O)(=O)c2ccccc2)cc1 8.6%
CC(=O)C(Sc1nc(-c2ccco2)nc2c1c(=O)n(C)c(=O)n2C)C(=O)N(C)C (stereo unspecified) 6%
COc1cccc(N2CCN(C3CC(=O)N(c4ccc(F)c(Cl)c4)C3=O)CC2)c1 (stereo unspecified) 7.6%
O=C(c1ccc(-c2ccccc2)cc1)N1CCN(c2nc3ccccc3o2)CC1 -3.8%
COc1cc(/C=N/n2cnnc2)ccc1OCCOc1ccccc1 2.9%
COc1ccc(OCc2nc(C#N)c(N3CCN(c4ccc(OC)cc4)CC3)o2)cc1 16.1%
O=S(=O)(NCCc1cn2ccccc2n1)c1cccs1 1.2%
CC(=O)N1CCC(N(C(=O)Nc2ccc(C)c(C)c2)C2CCCC2)CC1 6.3%
CC1Cc2ccccc2N1C(=O)C1CCCN(S(=O)(=O)c2cccc3nsnc23)C1 (stereo unspecified) 15.5%
O=C(CSCc1ccccc1)N1CCN(c2ccc(F)cc2)CC1 5.6%
CSc1nc2c(c(=O)[nH]c(=O)n2C)n1C/C=C(\C)Cl 11.8%
O=C(Cn1ncc2c1-c1ccccc1OC2)N1CCN(c2ccccn2)CC1 16.3%
Cn1c(SCC(=O)N2CCOCC2)nnc1-c1ccccc1 3.9%
CCOc1cccc(-c2nnc3sc(-c4cc(OC)c(OC)cc4OC)nn23)c1 8.9%
CC(NC(=O)C(c1ccccc1)c1ccccc1)C(=O)O (stereo unspecified) 10%
CN(CC(=O)NCCC1=CCCCC1)S(=O)(=O)c1ccc2c(c1)CCC(=O)N2 6.5%
Cc1csc(NC(=O)CSc2nnc(-c3ccncc3)o2)n1 13.3%
Cc1ccc(-c2nc(CS(=O)(=O)CC(=O)N3CC(C)CC(C)C3)c(C)o2)cc1 (stereo unspecified) 2.5%
CCC1(c2ccc(F)cc2)NC(=O)N(CC(=O)c2ccc[nH]2)C1=O (stereo unspecified) 11.1%
Cc1ccc(-n2c(SCC(N)=O)nnc2-c2ccccn2)cc1 5.9%
Cc1nc(CN2CCN(C(=O)c3ccc(Br)cc3)CC2)cs1 8.9%
CC1(C)CC(=O)C2=C(C1)N(CC1CCCO1)C(=O)NC2(C(F)(F)F)C(F)(F)F (stereo unspecified) 7.8%
COc1cc(/C=N/n2cnnc2)ccc1OCC(=O)N1CCOCC1 9.7%
Cc1cc(C(=O)CSc2nncs2)c(C)n1-c1c(C)n(C)n(-c2ccccc2)c1=O 6.8%
COc1ccc(NC(=O)CSc2nnc(Cc3cccn3C)n2CCc2ccccc2)cc1OC 21.5%
Cc1oc(CC(C)C)cc1C(=O)Nc1ccc(C(=O)O)cc1 -1.6%
C=CCn1c(COc2ccccc2)nnc1SCc1ccc(C#N)cc1 5%
O=C1C2CCCN2C(c2ccccc2)N1c1cccc(Cl)c1 (stereo unspecified) 2.8%
COc1ccc(-c2ccc(-c3noc(-c4ccccc4C)n3)c(OC)n2)cc1 6.5%
CCCCn1c(Cl)nc2c1c(=O)n(C)c(=O)n2C 13.4%
CCOc1ccc(S(=O)(=O)Nc2nc3ccccc3nc2N2CCN(C)CC2)cc1 0.5%
O=C(c1cccnc1)N1CCN(C(=O)c2cccs2)CC1 4.7%
Cc1ccc(CC(=O)Nc2cccc(C)n2)cc1 6%
C=CCOC(=O)CCCC(=O)NC1CCCCC1 3.4%
CCOC(=O)C1Cc2cc3c(cc2C1=O)CC(C(=O)OCC)C3=O (stereo unspecified) 8.4%
CN(c1cccc(NC(=O)c2ccccc2N(C)S(C)(=O)=O)c1)S(C)(=O)=O 14.3%
O=C(NCCCN1CCCC1)C1CCC(=O)N1C1CCCCC1 (stereo unspecified) 7.6%
N#Cc1ccc(Sc2nc3ccccc3[nH]2)cc1C#N 0.3%
CC(C)Sc1nnc(NC(=O)C2CC2)s1 -0.5%
O=C(Nc1cccnc1)c1c(O)c2cccc3c2n(c1=O)CC3 5.4%
COc1ccc(CN2CCC(C(=O)N(C)CCc3ccc(OC)c(OC)c3)CC2)c(OC)c1 14%
O=C(NC1CCCCC1)c1ccc(Br)o1 9%
CC12CN3CC(C)(CN(C1)C3c1ccccc1Cl)C2O (stereo unspecified) 3.8%
O=C(NCCc1csc(-c2ccccc2)n1)c1cccs1 9.4%
Cc1cc(NC(=O)c2cccc(S(=O)(=O)N3CCCCCC3)c2)n(-c2ccccn2)n1 -5.7%
CCOC(=O)C1CCN(C(=O)COC(=O)CCOc2ccc(C)cc2)CC1 7.4%
CCOc1ccc(C(=O)CN2CCN(S(=O)(=O)c3ccc(Cl)cc3)CC2)cc1 4.9%
COc1ccc(C(C)=O)cc1CSc1nnc(C)s1 7%
CC(=O)c1cccc(NC(=O)c2cccc(S(=O)(=O)N(C)C)c2)c1 6.3%
c1ccc2c(c1)CNc1ccccc1C2 5%
COc1ccc(-n2nnc3c(SCC(=O)NCc4ccco4)ncnc32)cc1 11.9%
COc1cccc(NC(=O)c2ccc3c(c2)N(CC(=O)N2CCCCC2)C(=O)C(C)(C)O3)c1 1.3%
COc1ccc(Nc2nc(N)nc(SCc3nnc(C)s3)n2)cc1 -0.5%
COc1ccccc1N1CCN(C(=O)CSc2nnc3n2C(C)(C)Cc2ccccc2-3)CC1 10.5%
CC1=C(c2ccc(Cl)cc2)[N+](=O)C(C)(C)N1[O-] 20.3%
Cc1ccc(C(C(=O)NC2CCCCC2)N(CC2CCCO2)C(=O)CNC(=O)c2ccco2)cc1 (stereo unspecified) 2.7%
CC(OC(=O)CNC(=O)c1ccc2c(c1)OCO2)C(=O)NCCC1=CCCCC1 (stereo unspecified) 8.9%
CN(C)c1ccc(C(C(=O)NC(C)(C)C)N(C(=O)c2csnn2)C2CC2)cc1 (stereo unspecified) 6.8%
CC(c1nnc(SCC(=O)c2c(N)n(C)c(=O)n(C)c2=O)n1-c1ccc(Cl)cc1)N(C)C (stereo unspecified) 2.8%
CC1CCCCN1CCNC(=O)C1CCN(S(=O)(=O)c2cccc3cccnc23)CC1 (stereo unspecified) 9.7%
Cc1ccc(S(=O)c2ccc(C)cc2)cc1 4.1%
O=C(CC1CCCCC1)c1c(O)c2ccccc2oc1=O 5%
CCOC(=O)c1[nH]c(CSc2nnc(-c3ccncc3)n2CCOC)c(C(=O)OCC)c1C 10.1%
CC1CC=C2C(C#N)=C(N)C(C#N)(C#N)C(c3cccs3)C2C1 (stereo unspecified) 8.9%
CCc1ccc(Nc2cc(=O)n(C3CCCCC3)c(=O)[nH]2)cc1 11.3%
COc1cccc(-c2cc(C(=O)NCc3ccc(Cl)cc3)no2)c1 8.1%
COc1ccc(S(=O)(=O)N2C3CCC2CC(NC(=O)C2CC2)C3)cc1 (stereo unspecified) 2%
Nc1nc(CN2CCN(Cc3ccc4c(c3)OCO4)CC2)nc(Nc2ccccc2)n1 12.3%
CC1(C)NC(=O)N(CC(O)COc2ccc(N3C(=O)c4ccccc4C3=O)cc2)C1=O (stereo unspecified) 8.6%
COc1ccc(N2C(=O)CSC2c2ccc3c(c2)OCO3)cc1 (stereo unspecified) 13.6%
CC(C)NS(=O)(=O)c1ccc(OCC(N)=O)c(Cl)c1 9.1%
Cc1cccc(NC(=O)CC(C)(C)C)c1 8.8%
Cc1nc(CSc2nnc3scc(-c4ccccc4)n23)cs1 6.4%
CCCCCN=C(C)c1c(O)c2ccccc2oc1=O 7.3%
CNc1oc(Cc2ccccc2)nc1S(=O)(=O)c1ccccc1 9.1%
COC(=O)Nc1sc2c(c1C(N)=O)CCCCCC2 15.8%
